# Reference: the supplement of paper PMC8728848
# Many of the other results were omitted from the sample, so the strongest signals are more common in it than they were.
# B1: ArathEULS3 (Arabidopsis thaliana), Q945P1 (protein)
# chain: MEHHHQHHRHHQRDDGEDDRQSFGVPPPHVDAPPQPHGLYQSQPHFDPYAPTPQAPAPYRSETQFEPHAPPPYRSEPYFETPAPPPSFGHVSHVGHQSPNESYPPEHHRYGGYQQPSNSLLESHGDHSGVTHVAHHSSNQPQSSSGVYHKPDENRLPDNLAGLAGRATVKVYSKAEPNYNLTIRDGKVILAPADPSDEAQHWYKDEKYSTKVKDADGHPCFALVNKATGEAMKHSVGATHPVHLIRYVPDKLDESVLWTESKDFGDGYRTIRMVNNTRLNVDAYHGDSKSGGVRDGTTIVLWDWNKGDNQLWKIFPFILEQKLISEEDLNSAVDHHHHHH
# Legend:
# Test in all cases: glycan array binding signal (z-score within array); higher = stronger binding
# Details in all cases: glycan notation: IUPAC condensed, linker removed
# [1] = molecular target: Fuc(a1-2)Gal(b1-3)GlcNAc
# How it was run: (§1)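 Glycan array data were curated from 3228 arrays in the Consortium for Functional Glycomics database and kept only where the protein sequence was available. Glycan names were converted to IUPAC-condensed notation, and columns mapping to the same glycan were averaged. The binding signal is a within-array Z-score, averaged across arrays of the same protein sequence at different concentrations or buffers and across linkers. Negative Z-scores can be read as non-binding.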
# [2] = molecular target: Fuc(a1-2)Gal(b1-3)GlcNAc(b1-2)Man(a1-3)[Fuc(a1-2)Gal(b1-3)GlcNAc(b1-2)Man(a1-6)]Man(b1-4)GlcNAc(b1-4)[Fuc(a1-6)]GlcNAc
# How it was run: as §1
# [3] = molecular target: Fuc(a1-2)Gal(b1-4)GlcNAc(b1-2)[Fuc(a1-2)Gal(b1-4)GlcNAc(b1-4)]Man(a1-3)[Fuc(a1-2)Gal(b1-4)GlcNAc(b1-2)Man(a1-6)]Man(b1-4)GlcNAc(b1-4)GlcNAc
# How it was run: as §1
# [4] = molecular target: Fuc(a1-2)Gal(b1-4)[Fuc(a1-3)]GlcNAc(b1-2)Man(a1-3)[Fuc(a1-2)Gal(b1-4)[Fuc(a1-3)]GlcNAc(b1-2)Man(a1-6)]Man(b1-4)GlcNAc(b1-4)GlcNAc
# How it was run: as §1
# [5] = molecular target: Fuc(a1-2)Gal(b1-4)[Fuc(a1-3)]GlcNAc(b1-3)GalNAc
# How it was run: as §1
# [6] = molecular target: Fuc(a1-2)Gal6S(b1-3)GlcNAc
# How it was run: as §1
# [7] = molecular target: Fuc(a1-2)[Gal(a1-3)]Gal
# How it was run: as §1
# [8] = molecular target: Fuc(a1-2)[GalNAc(a1-3)]Gal(b1-4)GlcNAc
# How it was run: as §1
# [9] = molecular target: Fuc(a1-2)[GalNAc(a1-3)]Gal(b1-4)GlcNAc(b1-3)GalNAc
# How it was run: as §1
# [10] = molecular target: Fuc(a1-2)[GalNAc(a1-3)]Gal(b1-4)[Fuc(a1-3)]GlcNAc(b1-3)GalNAc
# How it was run: as §1
# [11] = molecular target: Gal(a1-3)Gal(b1-3)GlcNAc(b1-2)Man(a1-3)[Gal(a1-3)Gal(b1-3)GlcNAc(b1-2)Man(a1-6)]Man(b1-4)GlcNAc(b1-4)GlcNAc
# How it was run: as §1
# [12] = molecular target: Gal(a1-3)Gal(b1-3)[Fuc(a1-4)]GlcNAc(b1-2)Man(a1-3)[Gal(a1-3)Gal(b1-3)[Fuc(a1-4)]GlcNAc(b1-2)Man(a1-6)]Man(b1-4)GlcNAc(b1-4)GlcNAc
# How it was run: as §1
# [13] = molecular target: Gal(a1-4)Gal(b1-4)Glc
# How it was run: as §1
# [14] = molecular target: Gal(a1-6)Glc
# How it was run: as §1
# [15] = molecular target: Gal(b1-3)GlcNAc(a1-6)Gal(b1-4)GlcNAc
# How it was run: as §1
# [16] = molecular target: Gal(b1-4)GlcNAc(b1-2)Man(a1-6)Man(b1-4)GlcNAc(b1-4)GlcNAc
# How it was run: as §1
# [17] = molecular target: Gal(b1-4)GlcNAc(b1-2)[Gal(b1-4)GlcNAc(b1-4)]Man(a1-3)[GlcNAc(b1-4)][Gal(b1-4)GlcNAc(b1-2)[Gal(b1-4)GlcNAc(b1-6)]Man(a1-6)]Man(b1-4)GlcNAc(b1-4)GlcNAc
# How it was run: as §1
# [18] = molecular target: Gal(b1-4)GlcNAc(b1-2)[Gal(b1-4)GlcNAc(b1-6)]Man(a1-6)[Gal(b1-4)GlcNAc(b1-2)Man(a1-3)]Man(b1-4)GlcNAc(b1-4)[Fuc(a1-6)]GlcNAc
# How it was run: as §1
# [19] = molecular target: Gal3S(b1-3)GlcNAc
# How it was run: as §1
# [20] = molecular target: GalNAc(b1-3)GalNAc
# How it was run: as §1
# [21] = molecular target: GalNAc4S6S(b1-4)GlcNAc
# How it was run: as §1
binder,measurement,setting,value
B1,glycan array binding signal (z-score),[1],-0.25
same,glycan array binding signal (z-score),[2],0.265
same,glycan array binding signal (z-score),[3],0.36
same,glycan array binding signal (z-score),[4],1.64
same,glycan array binding signal (z-score),[5],11.8
same,glycan array binding signal (z-score),[6],-0.322
same,glycan array binding signal (z-score),[7],-0.303
same,glycan array binding signal (z-score),[8],-0.305
same,glycan array binding signal (z-score),[9],-0.012
same,glycan array binding signal (z-score),[10],7.35
same,glycan array binding signal (z-score),[11],4.38
same,glycan array binding signal (z-score),[12],0.898
same,glycan array binding signal (z-score),[13],-0.332
same,glycan array binding signal (z-score),[14],-0.342
same,glycan array binding signal (z-score),[15],-0.235
same,glycan array binding signal (z-score),[16],2.12
same,glycan array binding signal (z-score),[17],5.54
same,glycan array binding signal (z-score),[18],-0.026
same,glycan array binding signal (z-score),[19],-0.279
same,glycan array binding signal (z-score),[20],0.511
same,glycan array binding signal (z-score),[21],-0.105
